# Screening results: PubChem BioAssay, National Center for Advancing Translational Sciences (NCATS)
# Compounds with a hit are over-represented: about 3.4% of the library has one in this group of screens.
# Bst PK mod – pyruvate kinase (B. stearothermophilus) modulation; purified pyruvate kinase, luminescence ATP production; ribose 5-phosphate activator present at AC10; Potency, µM; hit rate 1.2% among 51,000; AID 361; in the data active = potency below about 11 µM; inconclusive = mostly about 12 µM to 25 µM;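 the screen sought inhibitors and activators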;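 note: scaled between full activation by ribose 5 phosphate and full inhibition by luteolin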
# FLuc inh – inhibitors of firefly luciferase | purified firefly luciferase, luminescence, 8 min | Potency, µM (top dose mostly 57.1 µM), inactives show at the top dose activity change, negative = inhibition, hits mostly inhibitors | hit rate 2.2% among 72,000 | P08659; active = well fitted inhibition curve with a large enough effect; inconclusive = small, poorly fitted or top-dose-only effect; note: % is set by controls: 0 for no effect and ±100 for the full control effect; nearly all actives have a fitted effect of over 40% in size
#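 Titration-based qHTS; buffer 50 mM imidazole pH 7.2, 50 mM KCl, 7 mM MgCl2, 10 uM ATP, 0.01% Tween 20, 0.05% BSA; luciferase/luciferin detector mix added after compound; 8 min, ambient; luminescence.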
# GBA mod – human lysosomal glucosylceramidase modulation; AID 360; Potency, µM; purified enzyme, resorufin glucoside fluorescence (screen aimed at inhibitors), 20 min; P04062; hit rate 1.1% among 48,000; in the data active = potency below about 15 µM; inconclusive = mostly about 16 µM to 33 µM;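 note: the screen sought inhibitors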
# Target sequence (P04062 whole entry, looked up): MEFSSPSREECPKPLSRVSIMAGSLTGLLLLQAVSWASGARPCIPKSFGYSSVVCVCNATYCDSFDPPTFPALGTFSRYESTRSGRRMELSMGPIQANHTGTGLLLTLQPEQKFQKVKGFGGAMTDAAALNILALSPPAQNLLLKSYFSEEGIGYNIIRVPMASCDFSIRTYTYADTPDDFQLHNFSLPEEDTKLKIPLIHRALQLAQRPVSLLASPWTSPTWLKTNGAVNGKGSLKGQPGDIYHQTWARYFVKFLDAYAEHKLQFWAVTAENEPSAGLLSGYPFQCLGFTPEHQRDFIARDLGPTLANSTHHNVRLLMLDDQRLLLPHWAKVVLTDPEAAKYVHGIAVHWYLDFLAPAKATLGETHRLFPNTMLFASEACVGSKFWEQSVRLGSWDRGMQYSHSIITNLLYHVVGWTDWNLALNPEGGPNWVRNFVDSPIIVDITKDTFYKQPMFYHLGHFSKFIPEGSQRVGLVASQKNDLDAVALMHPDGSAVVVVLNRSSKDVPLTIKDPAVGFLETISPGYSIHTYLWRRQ
#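 Wild-type enzyme at 0.2 nM final in 50mM citric acid/KH2PO4, 10mM sodium taurocholate, 0.01% tween-20, pH 5.9, with resorufin beta-D-glucopyranoside at 30 uM final. Compounds titrated, 20 min at RT, red fluorescence read; AC50 from titration.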
# * marks the source's active call; other numbers are inactive results; i = inactive; ? = inconclusive; nt = not tested or not shown; [ ] = another dose, or the depositor's remark. Potency is the fitted concentration of half-maximal effect.
SMILES,Bst PK mod,FLuc inh,GBA mod
N#CC1=C(N)N(c2ccccc2)C2=C(C(=O)CCC2)C1c1cccs1 (stereo not drawn),>57,-6%,13*
COc1ccc2[nH]cc(CCNc3nc(-c4ccc(C(=O)N(C)C)cc4)nc4ccccc34)c2c1,nt,-26%[2.29 µM],nt
CCN(CC)CCCN1C(=O)c2oc3ccccc3c(=O)c2C1c1cccnc1 (stereo not drawn),>57,2%,>77
O=C(Nc1ncc(Cc2ccccc2)s1)c1cccs1,?,10µM*,nt
CCN(CC)S(=O)(=O)c1cc(C(=O)NC2CCCCC2)ccc1C,nt,13µM*,nt
[O-][N+](CCO)(CCO)c1ncnc2nc[nH]c12,nt,3%[11.4 µM],nt
O=S(=O)(c1ccccc1)N1CCC2(CCCN(Cc3ccncc3)C2)CC1,nt,1%[11.4 µM],nt
Cc1noc(C)c1-c1nccc(N(C)C)n1,nt,1%[2.29 µM],nt
Clc1ccc(-n2ncc3c(NCC4CCCO4)ncnc32)cc1 (stereo not drawn),nt,5µM*,nt
COC(=O)[C@@H]1CC[C@H](C)[C@@H](c2ccc(C)cc2)N1C(=O)c1ccc(/C=N\O[C@@H](C)c2cc(-c3c(C)cc(C)cc3C)no2)cc1,nt,-2%[11.4 µM],nt
COc1ccc(Cn2c(C3CC3)nc3ccc(NC(C)=O)cc3c2=O)cc1,nt,20µM*,>77
C[C@H]1CCCC=CC2C[C@H](OC(=O)CN(C)C)C[C@@H]2[C@@H](O)/C=C\C(=O)O1 (stereo partly drawn),nt,5%[11.4 µM],nt
CC(C)C(=O)Nc1cccc(NC(=O)c2cc3ccccc3o2)c1,i,13µM*,>77
COc1cccc(C(=O)Nc2nc(-c3ccc(S(=O)(=O)N4CCOCC4)cc3)cs2)c1,>57,-3%,nt
Cc1cc(C)n(-c2ccc(C(=O)NCc3cccs3)cc2)n1,>57,-1%,>77
O=C(Nc1ccc2ccccc2c1)c1cccnc1,nt,13µM*,nt
O=C(COc1ccc(Cl)cc1)Nc1ccc(Cl)cn1,i,-23%,nt
CC(=O)NCCNc1ncnc2ccc(-c3c(C)noc3C)cc12,nt,0%[2.29 µM],nt
O=C(c1ccncc1)N1CCC2(CCCN(c3ncccn3)C2)CC1,nt,1%[11.4 µM],nt
CN(C(=O)COC(=O)C1CCN(S(=O)(=O)c2cccs2)CC1)C1CCS(=O)(=O)C1 (stereo not drawn),>57,2%,>77
CN(C)c1ccc(-c2nccc(NCc3cccs3)n2)cc1,nt,0.5µM*,nt
Cc1nnc(NC(=O)C2COc3ccccc3O2)s1 (stereo not drawn),>57,-1%,i
COCCn1c(=O)c(-c2cccc(C#N)c2)nc2cnc(Oc3ccc(OC)cc3)nc21,nt,1%[11.4 µM],nt
CC(=O)Nc1cccc(-c2csc(NCc3ccco3)n2)c1,nt,-18%,?
Cn1c(/C=N/n2cnnc2)nc2ccccc21,nt,2%,nt
SMILES,Bst PK mod,FLuc inh,GBA mod
Cn1cc(C2=C(c3ccc(Cl)cc3Cl)C(=O)NC2=O)c2ccccc21,nt,-5%,nt
Cc1ccc2nc(-c3ccccn3)cc(C(=O)N3CCN(c4ncccn4)CC3)c2c1,>57,5%,>77
COc1ccccc1NS(=O)(=O)c1cccc2cccnc12,nt,4%,nt
COc1ccc(C(=O)CN2C(=O)c3ccccc3C2=O)c(OC)c1C,>57,-1%,i
COc1cc(C[C@H]2C(=O)OC[C@@H]2Cc2ccc(OC)c(OC)c2)ccc1O,nt,-8%,nt
O=C(Nc1ccc(OC(=O)c2ccncc2)cc1)c1ccncc1,>11,1%,1.9*
Cc1cc(C)cc(C(=N)c2ccccc2Cc2cccc3ccccc23)c1,nt,4%[11.4 µM],nt
O=C(O)C[C@H](Nc1ccccc1)C(=O)O,nt,-1%[11.4 µM],nt
Cn1c(=O)cc(N2CCc3ccccc32)[nH]c1=O,nt,-16%,nt
O=C(Nc1ccc(N2CCOCC2)c(Cl)c1)c1ncn[nH]1,nt,20µM*,>77
Nc1nc(-c2cccnc2)nn1C(=O)c1ccco1,>57,-2%,>77
O=S(=O)(Nc1cc(Cl)ccc1N1CCCCC1)c1cccs1,>57,1%,15*
Cc1cc(=Nc2ccc3c(c2)c(N)cc(C)[n+]3C)nc(N)n1C,nt,6%[11.4 µM],nt
COc1ccc(C(=O)N2CCC3(CCCN(CC(C)C)C3)CC2)cc1,nt,1%[11.4 µM],nt
COc1cccc(-c2cc(C(=O)NC3CCCC3)no2)c1,i,16µM*,nt
Cc1ccc(-c2cc(-c3ccccc3Cl)[nH]n2)c(O)c1,nt,10µM*,nt
Cc1nc2ccc(NC(=O)Cc3cccs3)cc2s1,nt,25µM*,>77
CC1(C)CCC=[N+]1[O-],nt,2%,nt
N#Cc1cccc(NC(=O)N2CCCC3(CCN(C(=O)c4csnn4)CC3)C2)c1,nt,1%[11.4 µM],nt
CC(C)c1ccc(NC(=O)C2CC(=O)N=C(N)S2)cc1 (stereo not drawn),>57,-1%,3.8*
CCOC(=O)c1sc(-c2ccc(OC)cc2)cc1N,i,13µM*,>77
CCNc1ncc2nc(C)c(=O)n(C3CC3)c2n1,nt,1%[11.4 µM],nt
COc1cccc(-c2cc(C(=O)Nn3cnnc3)c3ccccc3n2)c1,nt,3.2µM*,nt
Clc1ccc(-n2ncc3c(NCc4ccco4)ncnc32)cc1,7.6*,4µM*,nt
COc1ccccc1-c1nc(C#N)c(N2CCN(c3ccccc3)CC2)o1,nt,2%,10*
SMILES,Bst PK mod,FLuc inh,GBA mod
O=C(c1cccs1)N1CCn2c1nc1ccccc12,i,16µM*,nt
Cc1ccc(C(=O)NC2CCCCCC2)cc1N1CCCC1=O,>57,1%,>77
O=C(Nc1cccc(Cl)c1)N1CCN(Cc2ccccc2)CC1,nt,16µM*,nt
O[C@@H](c1cc(C(F)(F)F)nc2c(Cl)cc(Cl)cc12)[C@@H]1CCCCN1,nt,2%[11.4 µM],nt
CN(C)C(=O)c1ccc(-c2nccc(NCc3cccs3)n2)cc1,nt,-1%[2.29 µM],nt
Cc1nc(N)nc2ccccc12,nt,0%[11.4 µM],nt
CCOC(=O)CCN1C(=O)[C@H]2[C@H]3[C@H](O)[C@H](O)C/C(=N/NC(=O)OCc4ccccc4)[C@@H]3CC[C@@H]2C1=O,nt,3%[11.4 µM],nt
CCCOC(=O)C1[C@H]2C(=O)N(C(C)c3ccc(OC)cc3)C[C@]23C=C[C@H]1O3 (stereo partly drawn),>57,2%,13*
C=C1CC[C@H]2C(C)(C)[C@H](O)CC[C@]2(C)[C@@H]1COc1ccc2ccc(=O)oc2c1,nt,1%[11.4 µM],nt
CCOc1ccc(NC(=O)CSc2nnc(-c3ccncc3)n2CC2CCCO2)cc1 (stereo not drawn),>57,-2%,>77
COC(=O)C/C=C\[C@@H](C)[C@@H](/C=N\OC[C@@H]1O[C@H](c2ccccc2)C=C[C@@H]1Oc1ccc(OC)cc1)NS(=O)(=O)c1ccc(C)cc1,nt,-2%[11.4 µM],nt
COc1cccc(NC(=O)c2ccccc2-c2nc(-c3cccc(C)c3)no2)c1,nt,-19%,nt
O=C(c1cc(C(F)(F)F)cc(C(F)(F)F)c1)N1CCC[C@@]2(CCN(Cc3ccccc3)C2)C1,nt,2%[11.4 µM],nt
O=C1OCCC1Sc1nnc(-c2ccccc2)o1 (stereo not drawn),8.8*,-15%,>77
CCCCc1ccc(CC(=O)O)cc1,>57,1%,>77
C[C@@H]1O[C@@H](OC[C@@H]2O[C@@H](Oc3c(-c4ccc(O)c(O)c4)oc4cc(O)cc(O)c4c3=O)[C@H](O)[C@H](O)[C@@H]2O)[C@H](O)[C@H](O)[C@@H]1O,nt,-1%[11.4 µM],nt
CCc1ccccc1OCC(=O)Nc1ccc(S(N)(=O)=O)cc1,>57,1%,>77
COc1ccc(-c2nc3cncnc3n(-c3ccccc3)c2=O)cc1,nt,-1%[11.4 µM],nt
CN(C)c1ccc(NC(=S)c2ccccn2)cc1,nt,0.79µM*,nt
